Where “and” joins values, the source holds several entries; their conditions need not be identical. Equal entries are not always repeated. About 83,000 compounds went through this panel and 20% of them were active in at least one assay; those are over-represented in the sample as a whole.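 Method: cells in 96-well plates; compound added at one concentration; 48 h incubation; percent growth measured; values under 10 scored active.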 Unmarked numbers belong to inactive results. Calls of active or inactive are those of the source.
What follows are molecules tested on MDA-MB-468 breast (assay: NCI-60 one-dose screen, 48 h (100 = growth as untreated, 0 = no growth, -100 = all killed)). Settings: 10 µM unless noted.
For `N#Cc1cc(-c2ccc3ncnc(N4CCc5cc(F)c(Cl)cc54)c3c2)cnc1N`, the growth was -14.7% (active). Molecule `Cn1cc(Nc2ncnc(-c3ccc(N4CCCC4)c(C#N)c3)n2)cn1` has a growth of 16.7%. With `CN(C)CCCc1ccc(Nc2cnn(C)c(=O)c2Cl)cc1` the growth was 82.8%. For `O=Cc1cncc(-c2ccc3ncnc(N4CCc5cc(F)c(Cl)cc54)c3c2)c1`, the growth was -52.4% (active). `N#CC1=C(c2cccs2)Nc2c(c(-c3ccccc3)nn2-c2ccccc2)C12C(=O)Nc1ccccc12` (stereo not given) was tested, and the growth was -9.71% (active). `O=C(CSc1nc2sc3c(c2c(=O)n1-c1ccc(Cl)cc1)CCCC3)NNC(=O)c1ccc(F)cc1` gave a growth of 95%. With `COc1ccc(-c2cc(-c3cc(OC)c(OC)c(OC)c3)[nH]c(=O)c2C#N)cc1` the growth was 79.8%. For `CC(=O)Nc1cccc(-n2c(COc3ccc(Br)cc3)nc3ccccc32)c1`, the growth was 81.7% and 102%. In the case of `Cc1cc(Cl)ccc1NC(=O)Nc1ccc(-c2ccc3c(c2)NC(=O)/C3=C\c2ccc[nH]2)cc1`, the growth is reported as -2.85% (active). `Nc1cc(-c2c[nH]c3ccc(Br)cc23)nc2cc(-c3c[nH]c4ccccc34)nn12` was tested, and the growth was -81.8% (active). With `CCc1ccc(SC2c3cc(OC)ccc3Oc3nc(N)c(C#N)c(N)c32)cc1` (stereo not given) the growth was -78.8% (active). `COc1ccc(C(=O)NNC(=O)CSc2nc3sc4c(c3c(=O)n2-c2ccc(Cl)cc2)CCCC4)cc1` showed a growth of 88.3%. For `CNc1nc2ccccc2n2c(-c3ccc(O)c(O)c3)cnc12`, the growth was 5.66% (active). With `CN(CCSSCCN1CCOCC1)C(=O)Oc1cc2c(c3ccccc13)[C@H](CCl)CN2C(=O)c1cc2cc(OCCCN3CCC3)ccc2[nH]1` the growth was -80% (active). With `Cn1cc(-c2cc(N)n3nc(-c4c[nH]c5ccc(F)cc45)cc3n2)c2cccnc21` the growth was -92.9% (active). With `O=C(Cn1c(-c2ccccc2)nc2ccccc21)N=Nc1c(O)[nH]c2ccc(Br)cc12` the growth was -53.4% (active). For `O=C(NN1C(=O)/C(=C/C=C/c2ccc([N+](=O)[O-])o2)SC1=S)c1ccncc1`, the growth was -73.9% (active). Molecule `CCCCCCCCCc1ccc(C(=O)Nc2cc(C)ccc2C(=O)OC)cc1` has a growth of 118%. `COc1ccc(N=Nc2c(N)nn3c(-c4ccc([N+](=O)[O-])cc4)ccnc23)cc1` showed a growth of 105%. For `COc1ccc2[nH]c(O)c(N=Nc3nc(-c4ccc(Cl)cc4)cs3)c2c1`, the growth was -60.8% (active). For `C[C@@H](Nc1c(C#N)cnc2ccc(-c3cnc4[nH]ncc4c3)cc12)c1ccccc1`, the growth was -70.1% (active). In the case of `CS(=O)(=O)Nc1cccc(-n2c(COc3ccc(OC(F)(F)F)cc3)nc3ccccc32)c1`, the growth is reported as 107% and 106%. In the case of `Cc1cc(C(NC(=O)CCCCCNc2cccc3c2C(=O)N(C2CCC(=O)CC2=O)C3=O)c2cccc(N(C)C)c2)c(O)c2ncccc12` (stereo not given), the growth is reported as -24.4% (active). For `COc1ccc(S(=O)(=O)Nc2ccc(-c3ccc4c(c3)NC(=O)/C4=C\c3ccc[nH]3)cc2)cc1OC`, the growth was -56.2% (active). Work on `COc1ccc(-c2nc3ccccc3n2CC(=O)N=Nc2c(O)[nH]c3ccc(OC)cc23)cc1` yielded a growth of 52.4%. `Cc1ccc(C(C(=O)NC2CCCCC2)N(Cc2ccccc2Cl)C(=O)c2ccc(CN3CCOCC3)o2)o1` (stereo not given) gave a growth of 84.7%. Molecule `COc1ccc(N=Nc2c(N)nn3c(-c4ccc(OC)c(OC)c4)ccnc23)cc1` has a growth of 80.2%. With `Cc1ccc(Cl)cc1NC(=O)N/C(N)=N/c1nc2ccccc2s1` the growth was -30.1% (active). In the case of `N#Cc1cc(-c2ccnc(Nc3ccc(N4CCN(C5COC5)CC4)cc3)n2)ccc1N1CCCC1`, the growth is reported as 38.8%. With `COc1ccc(-c2nc3ccc(-c4nnc(SCC(=O)Nc5ccc(/C(C)=N\O)cc5)o4)cc3[nH]2)cc1` the growth was 100%. In the case of `O=C1/C(=C/c2cnc(-c3ccccc3)s2)SC(=S)N1Cc1ccc2c(c1)OCO2`, the growth is reported as 43.2%. Work on `Cc1nn(-c2ccccc2)c2ncn(CC(=O)N/N=C/c3ccccc3O)c(=O)c12` yielded a growth of 10.9%. In the case of `COc1ccc(C2=NN(C(=O)[C@H]3[C@@H](c4ccco4)c4sc(=O)[nH]c4S[C@@H]3C)C(c3ccc4ccccc4c3)C2)cc1` (stereo not given in full), the growth is reported as -14.6% (active). In the case of `CCc1ccccc1NC(=O)N/C(N)=N/c1nc2ccccc2s1`, the growth is reported as -21.2% (active). For `O=C(Nc1ccc(Cl)c(C(F)(F)F)c1)N1CCN(c2cc(-c3cn(-c4ccccc4)nc3-c3cccc(O)c3)ccn2)CC1`, the growth was -34.8% (active).
